Compound activity (PubChem)
GCN5L2 inh = blocks human GCN5L2 histone acetyltransferase. Potency, µM (series often up to 58.9 µM), most hits filed as inhibitors. 390,000 tested, 0.21% active. GCN5L2 HAT assay, ThioGlo1 CoA-SH fluorescence. Q92830. AID 504327
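Titration-based screen in which CoA formation is detected via maleimide probe ThioGlo1 (50uM) turning fluorescent on thiol reaction; substrates H3(1-25) 75uM and acetyl-CoA 70uM, GCN5L2 20nM, 20 min incubation at room temperature.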
PI4K2A inh = inhibitors of human PI4K2A. Q9BTU6. purified PI4K2A, ADP-Glo luminescence, 1 h; hits give low values. activity change, negative = inhibition, % at 76.9 µM. 420,000 tested, 0.13% active. AID 1346378; in the data active means activity change below about -50%; inconclusive means mostly about -30% to -49%
Target sequence (Q9BTU6 whole entry, looked up): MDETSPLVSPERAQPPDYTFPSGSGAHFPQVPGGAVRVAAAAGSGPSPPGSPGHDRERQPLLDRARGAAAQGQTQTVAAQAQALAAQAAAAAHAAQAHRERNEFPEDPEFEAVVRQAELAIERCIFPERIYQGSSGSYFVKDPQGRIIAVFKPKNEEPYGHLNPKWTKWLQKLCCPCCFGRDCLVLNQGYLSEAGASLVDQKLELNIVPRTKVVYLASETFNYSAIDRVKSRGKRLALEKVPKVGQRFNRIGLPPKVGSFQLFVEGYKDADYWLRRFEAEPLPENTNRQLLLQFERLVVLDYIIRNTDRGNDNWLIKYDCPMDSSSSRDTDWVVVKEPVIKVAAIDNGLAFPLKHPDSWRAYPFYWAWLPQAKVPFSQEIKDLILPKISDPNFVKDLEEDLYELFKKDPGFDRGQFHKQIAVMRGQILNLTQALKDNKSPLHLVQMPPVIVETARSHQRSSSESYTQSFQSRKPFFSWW
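ADP-Glo luminescence measured ADP generated by PI4K2A enzyme (4 ug/mL before mixing) with 1.2 mM PI substrate (pre-mix) and 300 microM ATP (pre-mix). Tris pH7.5 buffer with MgCl2, Triton X-100; 1 h reaction at ambient temperature.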
VDR inhibitor = vitamin D3 receptor (human) inhibition; 400,000 tested, 0.93% active; AID 504847; Potency, µM, usual class: inhibitors; VDR-SRC2-3 peptide fluorescence polarization, 2 h; P11473
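After 23 nl compound addition and a short centrifugation, plates sat for 2 hours at ambient temperature; polarization of fluorescence then indicated loss of VDR binding to peptide SRC2-3.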
GLS inhibitor = inhibitors of human glutaminase (GLS); O94925; Potency, µM (doses to about 45.5 µM), usual class: inhibitors; 410,000 tested, 0.21% active; AID 624170; GLS enzymatic activity, qHTS titration
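Compounds were pin-transferred onto hKGA, after which L-glutamine (1 mM solution) and a detection mix of glutamate oxidase, HRP and Amplex Red were added. Initial and 30 min RT fluorescence reads were collected.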
PLK1 PBD block = blocks phosphopeptide binding to human PLK1 polo-box domain. P53350. Plk1 PBD binding of FITC phosphopeptide, fluorescence polarization. Potency, µM, usual class: inhibitors. 360,000 tested, 2.8% active. AID 720504; further: series mostly up to about 57 µM; nearly all actives have a fitted effect of over 65% in size
TbPYK inh = confirmation of Trypanosoma brucei pyruvate kinase inhibitors. shares compounds with PLK1 PBD block. recombinant TbPYK, Kinase-Glo ATP luminescence. Potency, µM (titrated, usually from 76.9 µM), actives largely listed as inhibitors. 890 tested, 67% active; further: nearly all actives have a fitted effect of over 70% in size
TbPYK ADP-Glo = orthogonal confirmation of Trypanosoma brucei pyruvate kinase inhibitors; shares compounds with PLK1 PBD block; recombinant TbPYK, ADP-Glo luminescence, 60 min; Potency, µM (doses to about 76.9 µM), actives largely listed as inhibitors; 890 tested, 62% active; further: nearly all actives have a fitted effect of over 75% in size
Hits are given with their value; n = inactive; u = inconclusive; x = no result shown. Hits are enriched below; roughly 3.1% of the tested compounds scored in any of these assays. Unless noted, the call rests on the fitted dose curve; in most records, active means well fitted curve in the direction sought with a large enough effect; inconclusive means small, poorly fitted or top-dose-only effect, or another doubt; inactive means no such curve, though single readings can be large; an effect the other way counts as inactive or inconclusive.

SMILES	GCN5L2 inh	PI4K2A inh	VDR inhibitor	GLS inhibitor	PLK1 PBD block	TbPYK inh	TbPYK ADP-Glo
Nc1sc2c(c1C(=O)NCCc1ccccc1)CCCC2	x	n	x	x	u	x	x
O=C1C(=Cc2ccccc2O)SC(=S)N1CCCN1CCOCC1	x	n	x	n	2.7µM	4µM	3.2µM
COc1cc2c(cc1OC)C(=O)CC2	x	n	x	x	x	x	x
COC(=O)[C@H]1[C@H]2C[C@@H]3c4[nH]c5cc(OC)ccc5c4CCN3C[C@H]2C[C@@H](OC(=O)/C=C/c2ccc(O)c(OC)c2)[C@@H]1OC	x	n	x	x	x	x	x
Cc1onc(-c2c(F)cccc2Cl)c1C(=O)N1CCCc2ccccc21	n	n	n	n	n	8.9µM	7.9µM
CC(=O)NS(=O)(=O)c1ccc(NC(=O)/C=C/c2ccc(C)o2)cc1	n	n	n	n	21µM	5µM	7.9µM
CC(C)OC(=O)c1cc2c(OCC(O)CNC(C)(C)C)cccc2[nH]1 (centres undefined)	x	n	x	x	x	x	x
CC(C)CC(=O)/C(=C/c1ccc(N(C)C)cc1)n1cncn1	n	n	n	n	n	x	x
CCOC(=O)c1ccc(/[N+]([O-])=C/c2ccccc2)cc1	n	n	u	u	21µM	n	n
COc1cccc(NC(=O)c2cc(-c3ccc(C)o3)nc3ccccc23)c1	n	n	u	n	n	x	x
Cc1ccc(C(=O)N(CC(=O)NC2CCCC2)c2ccc3c(c2)OCCO3)s1	n	n	n	n	n	x	x
COC1=CC(=O)C(C2CC(=O)c3c(O)cc(O)cc3O2)=CC1=O (centres undefined)	x	n	79µM	n	4.2µM	16µM	28µM
CC1=C(C#N)C(=O)NC(=O)/C1=C/c1ccc(-c2ccc(S(N)(=O)=O)cc2)o1	n	n	25µM	n	9.5µM	n	n
CC1(C)CC(=O)C(CSC(=O)c2ccccc2)C(=O)C1	x	n	x	n	9.5µM	5.6µM	14µM
O=C(O)C1CCc2sc3[nH]c(=S)n(-c4ccccc4)c(=O)c3c21 (centres undefined)	n	n	n	n	u	2µM	3.2µM
N#C/C(=N\Nc1ccc(Cl)cc1)C(N)=S	n	n	n	n	n	x	x
CS(=O)(=O)N1CCN(c2ccc([N+](=O)[O-])cc2C(F)(F)F)CC1	n	n	u	n	n	u	u
O=C(Oc1ccc(C(=S)N2CCOCC2)cc1)c1ccc([N+](=O)[O-])cc1	n	n	n	n	n	x	x
COc1ccccc1NS(=O)(=O)c1cc(NC(=O)CCNC(C)=O)ccc1N1CCCCC1	n	n	n	n	n	x	x
CC(C)(C)C1=Nn2c(nnc2-c2n[nH]c3c2CCC3)SC1	n	n	u	n	24µM	10µM	10µM
Cc1cccc(OC(=O)c2cccnc2)c1	n	n	n	n	n	x	x
O=C(C=Cc1cccnc1)c1ccccc1	x	n	u	n	n	x	x
CCc1ccccc1N1CSC2=C(C#N)C(c3ccccc3F)CC(=O)N2C1 (centres undefined)	u	n	u	n	19µM	1.1µM	1.8µM
Cc1ccc(/C=C/C(=O)NC2CCCCCCC2)o1	u	n	u	10µM	24µM	u	u
N#Cc1c(NC(=O)CCC(=O)O)sc2c1CCCCC2	n	n	n	n	27µM	u	u
SMILES	GCN5L2 inh	PI4K2A inh	VDR inhibitor	GLS inhibitor	PLK1 PBD block	TbPYK inh	TbPYK ADP-Glo
Cn1c(=S)[nH]c2scc(-c3cccs3)c2c1=O	n	n	n	n	u	11µM	14µM
Cc1cc(C)nc(SC2=CS(=O)(=O)c3ccccc32)n1	n	n	n	n	n	x	x
Cc1nc(SCC(=O)O)n[nH]1	n	n	n	n	n	x	x
O=C(Nc1ccc(S(=O)(=O)N2CCCCC2)cc1)c1cccnc1Cl	n	n	n	n	n	x	x
COc1ccc(C(=O)Nc2ccc(N3CCCC3)cc2)cc1OC	n	n	n	x	n	u	n
O=C(NCCCNC(=O)c1cccs1)c1cccs1	n	n	u	u	2.7µM	n	n
COc1ccc([C@H]2OC(=O)C[C@H]2C(=O)N2CCN(c3ccccc3C(F)(F)F)CC2)cc1OC	x	n	x	x	x	x	x
Cc1ccc(C2=CSC3=NCCN23)c(C)c1	n	n	n	n	u	13µM	16µM
CCn1c(=O)[nH]c2ccccc21	n	x	n	x	x	x	x
CCCn1c2ccccc2c2cnn(CC(=O)N(CCCOC)Cc3ccco3)c(=O)c21	n	n	n	n	x	x	x
N#C/C(=C/c1ccc(N2CCOCC2)o1)c1ccc(Cl)cc1	n	n	u	n	n	u	35µM
Cc1ccc(/C=C/C(=O)NCc2ccc(S(N)(=O)=O)cc2)o1	u	n	89µM	n	27µM	6.3µM	1.6µM
CO[C@H]([C@H](C)/C=C/N(C)C=O)[C@@H](C)C(=O)CC[C@H](C)[C@H](O)[C@H](C)[C@H]1OC(=O)/C=C/C(C)=C/C[C@H](O)C[C@@H]2C=CC[C@@H](C[C@H](OC)[C@@H](C)[C@@H](OC)C[C@@H](OC)[C@@H]1C)O2	x	n	x	x	x	x	x
Cc1ccc(C(C)C)c(OCC(=O)Nc2ccc(S(=O)(=O)Nc3onc(C)c3C)cc2)c1	n	n	n	n	x	x	x
COc1ccc(C(=O)N/N=C/c2ccc(N3CCOCC3)o2)cc1OC	n	n	u	n	n	n	u
Cc1sc2ccccc2[n+]1CC(=O)O	n	n	22µM	n	u	3.5µM	13µM
COc1ccc2c(c1)c1nnc(SC)nc1n2Cc1ccccc1	x	x	n	x	x	x	x
COc1ccc(OC)c(S(=O)(=O)Nc2cc3c(cc2N2CCCC2)n(C)c(=O)c(=O)n3C)c1	n	n	u	u	21µM	n	u
Cc1cc(C)c(S(=O)(=O)/N=C2/C=C(Sc3ncn[nH]3)C(=O)c3ccccc32)cc1C	11µM	-54	u	n	0.84µM	1.4µM	2.5µM
Cc1ccccc1NC(=S)Nc1cccc2cnccc12	n	n	n	n	u	x	x
COc1ccc(C(=O)NCc2ccc3c(c2)CCN3C(C)=O)c(OC)c1	n	n	n	n	x	x	x
Cc1ccc(-c2c(C(=O)NC3CCCC3)oc(=O)c3ccccc23)cc1	x	n	x	x	x	x	x
O=C(O)c1ccc(-n2c(=O)c3ccccc3c3ccccc3c2=O)cc1	n	n	u	n	u	x	x
O=S(=O)([N-]c1nc2ccccc2nc1-[n+]1ccccc1)c1ccccc1	n	n	n	n	n	x	x
COc1cc2c(cc1OC)C(=O)C(Br)CC2 (centres undefined)	x	u	x	u	0.95µM	10µM	5.6µM
C=CCn1c(COc2ccc(C)cc2)nnc1SCC(=O)Nc1ccc(Oc2ccccc2)cc1	x	n	x	x	x	x	x
O=C1C=CC(=O)N1c1ccc(Nc2ccccc2)cc1	x	u	u	n	24µM	u	u
COCCNC(=O)/C(C#N)=C/c1cccs1	n	n	n	n	n	x	x
O=C(NC(=S)Nc1ccc(Cl)cc1)c1ccccc1	n	n	n	n	n	x	x
